# Active and inactive are the calls of the source. Rule for the calls: active = hit-call score of the fitted dose curve at least 0.9, where 1 is the maximum; inactive = score below 0.9.
# Assay: UKN2_HCS_IMR90_neural_migration: University of Konstanz (UKN) Leist Lab Neural Crest Cell Migration Assay in human induced IMR90 Pluripotent Stem Cells (UKN2) (AID 2284204)
# Settings: actives raise or lower the signal
# In short: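 Stopper-exclusion migration (cMINC), human iPSC-derived neural crest cells; N2-S + EGF/FGF; compound added 24 h post-stopper removal, 24 h exposure. Readout: calcein-AM/Hoechst 30 min, HCS fluorescence imaging; bidirectional fitting, DMSO baseline.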
smiles,measurement,value
CCCCNS(=O)(=O)c1ccccc1,outcome,inactive

# Source: PubChem BioAssay (EPA / NIEHS)
